# Shown is part of a subset that was picked to be rich in the strongest signals.
# What was measured:
# Assay in all cases: glycan array binding signal (z-score within array); higher = stronger binding
# Settings in all cases: glycan notation: IUPAC condensed, linker removed
# GalNAc(b1-6)GalNAc = target: GalNAc(b1-6)GalNAc
# How it was run: (§1)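 Columns mapping to the same glycan were averaged after glycan names were converted to IUPAC-condensed notation. The data come from 3228 arrays in the Consortium for Functional Glycomics database, limited to those with an available protein sequence. Binding is reported as a within-array Z-score averaged across arrays of one protein sequence and across linkers.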
# GalNAc6S(b1-4)GlcNAc = target: GalNAc6S(b1-4)GlcNAc
# How it was run: as §1
# [1] = target: Glc(a1-4)Glc(a1-4)Glc(a1-4)Glc
# How it was run: as §1
# Glc(b1-6)Glc = target: Glc(b1-6)Glc
# How it was run: as §1
# [2] = target: GlcNAc(a1-4)Gal(b1-3)GlcNAc
# How it was run: as §1
# [3] = target: GlcNAc(a1-4)Gal(b1-4)GlcNAc(b1-3)Gal(b1-4)[Fuc(a1-3)]GlcNAc(b1-3)Gal(b1-4)[Fuc(a1-3)]GlcNAc
# How it was run: as §1
# [4] = target: GlcNAc(b1-3)Gal(b1-4)GlcNAc
# How it was run: as §1
# [5] = target: GlcNAc(b1-3)Gal(b1-4)GlcNAc(b1-2)Man(a1-3)[GlcNAc(b1-3)Gal(b1-4)GlcNAc(b1-2)Man(a1-6)]Man(b1-4)GlcNAc(b1-4)GlcNAc
# How it was run: as §1
# [6] = target: GlcNAc(b1-3)Gal(b1-4)GlcNAc(b1-3)Gal(b1-4)GlcNAc(b1-2)[GlcNAc(b1-3)Gal(b1-4)GlcNAc(b1-3)Gal(b1-4)GlcNAc(b1-6)]Man(a1-6)[GlcNAc(b1-3)Gal(b1-4)GlcNAc(b1-3)Gal(b1-4)GlcNAc(b1-2)Man(a1-3)]Man(b1-4)GlcNAc(b1-4)[Fuc(a1-6)]GlcNAc
# How it was run: as §1
# Kdn(a2-3)Gal(b1-3)GalNAc = target: Kdn(a2-3)Gal(b1-3)GalNAc
# How it was run: as §1
# [7] = target: Neu5Ac(a2-3)Gal(b1-4)GlcNAc(b1-3)Gal(b1-3)GlcNAc
# How it was run: as §1
# [8] = target: Neu5Ac(a2-3)Gal(b1-4)GlcNAc(b1-3)Gal(b1-4)GlcNAc(b1-2)Man(a1-3)[Neu5Ac(a2-3)Gal(b1-4)GlcNAc(b1-3)Gal(b1-4)GlcNAc(b1-2)Man(a1-6)]Man(b1-4)GlcNAc(b1-4)GlcNAc
# How it was run: as §1
# [9] = target: Neu5Ac(a2-3)Gal(b1-4)[Fuc(a1-3)]GlcNAc(b1-2)Man
# How it was run: as §1
# [10] = target: Neu5Ac(a2-3)Gal(b1-4)[Fuc(a1-3)]GlcNAc(b1-3)Gal(b1-4)GlcNAc
# How it was run: as §1
# [11] = target: Neu5Ac(a2-6)Gal(b1-4)GlcNAc(b1-2)Man(a1-3)[Neu5Ac(a2-3)Gal(b1-4)GlcNAc(b1-2)Man(a1-6)]Man(b1-4)GlcNAc(b1-4)GlcNAc
# How it was run: as §1
# [12] = target: Neu5Ac(a2-6)Gal(b1-4)GlcNAc6S
# How it was run: as §1
# Neu5Ac(a2-8)Neu5Ac = target: Neu5Ac(a2-8)Neu5Ac
# How it was run: as §1
# [13] = target: Neu5Ac(a2-8)Neu5Ac(a2-8)Neu5Ac
# How it was run: as §1
# [14] = target: Neu5Ac9Ac(a2-6)Gal(b1-4)GlcNAc
# How it was run: as §1
# [15] = target: Neu5Gc(a2-3)Gal(b1-4)GlcNAc
# How it was run: as §1
# [16] = target: Neu5Gc(a2-3)Gal(b1-4)[Fuc(a1-3)]GlcNAc
# How it was run: as §1
# [17] = target: Neu5Gc(a2-8)Neu5Ac(a2-3)Gal(b1-4)GlcNAc
# How it was run: as §1
# [18] = target: Fuc(a1-2)Gal(b1-3)GalNAc(a1-3)[Fuc(a1-2)]Gal(b1-4)GlcNAc
# How it was run: as §1
# [19] = target: Fuc(a1-2)Gal(b1-3)GlcNAc(b1-3)[Gal(b1-4)GlcNAc(b1-6)]Gal(b1-4)Glc
# How it was run: as §1
# [20] = target: Fuc(a1-2)Gal(b1-3)[Fuc(a1-4)]GlcNAc(b1-2)Man(a1-3)[Fuc(a1-2)Gal(b1-3)[Fuc(a1-4)]GlcNAc(b1-2)Man(a1-3)]Man(b1-4)GlcNAc(b1-4)GlcNAc
# How it was run: as §1
# Fuc(a1-2)Gal(b1-4)Glc = target: Fuc(a1-2)Gal(b1-4)Glc
# How it was run: as §1
# [21] = target: Fuc(a1-2)Gal(b1-4)GlcNAc(b1-6)GalNAc
# How it was run: as §1
# [22] = target: Fuc(a1-2)Gal(b1-4)[Fuc(a1-3)]GlcNAc
# How it was run: as §1
# [23] = target: Fuc(a1-2)Gal3S(b1-4)GlcNAc
# How it was run: as §1
# [24] = target: Fuc(a1-2)[GalNAc(a1-3)]Gal(b1-4)GlcNAc(b1-2)Man(a1-3)[Fuc(a1-2)[GalNAc(a1-3)]Gal(b1-4)GlcNAc(b1-2)Man(a1-6)]Man(b1-4)GlcNAc(b1-4)[Fuc(a1-6)]GlcNAc
# How it was run: as §1
# [25] = target: Fuc(a1-2)[GalNAc(a1-3)]Gal(b1-4)GlcNAc(b1-3)Gal(b1-4)GlcNAc
# How it was run: as §1
# [26] = target: Fuc(a1-2)[GalNAc(a1-3)]Gal(b1-4)[Fuc(a1-3)]GlcNAc
# How it was run: as §1
# [27] = target: Fuc(a1-3)[Gal(b1-4)]GlcNAc(b1-3)Gal(b1-4)[Fuc(a1-3)]GlcNAc
# How it was run: as §1
# [28] = target: Fuc(a1-3)[Gal(b1-4)]GlcNAc6S
# How it was run: as §1
# [29] = target: Gal(a1-3)Gal(b1-3)GlcNAc(b1-2)Man
# How it was run: as §1
# [30] = target: Gal(b1-3)GlcNAc(a1-3)Gal(b1-4)GlcNAc
# How it was run: as §1
# [31] = target: Gal(b1-3)GlcNAc(b1-3)Gal(b1-4)GlcNAc
# How it was run: as §1
# [32] = target: Gal(b1-4)GlcNAc(b1-3)Gal(b1-3)GlcNAc
# How it was run: as §1
# [33] = target: Gal(b1-4)GlcNAc(b1-3)Gal(b1-4)GlcNAc(b1-3)Gal(b1-4)GlcNAc(b1-3)Gal(b1-4)GlcNAc(b1-3)Gal(b1-4)GlcNAc(b1-2)Man(a1-3)[Gal(b1-4)GlcNAc(b1-3)Gal(b1-4)GlcNAc(b1-3)Gal(b1-4)GlcNAc(b1-3)Gal(b1-4)GlcNAc(b1-3)Gal(b1-4)GlcNAc(b1-2)Man(a1-6)]Man(b1-4)GlcNAc(b1-4)[Fuc(a1-6)]GlcNAc
# How it was run: as §1
# [34] = target: Gal(b1-4)GlcNAc(b1-3)Gal(b1-4)[Fuc(a1-3)]GlcNAc(b1-3)Gal(b1-4)[Fuc(a1-3)]GlcNAc
# How it was run: as §1
# [35] = target: Gal3S(b1-3)[Fuc(a1-4)]GlcNAc
# How it was run: as §1
# Gal4S(b1-4)GlcNAc = target: Gal4S(b1-4)GlcNAc
# How it was run: as §1
# Gal6S(b1-4)GlcNAc = target: Gal6S(b1-4)GlcNAc
# How it was run: as §1
# [36] = target: GalNAc(a1-3)GalNAc(b1-3)Gal(a1-4)Gal(b1-4)GlcNAc
# How it was run: as §1
# GalNAc(b1-4)GlcNAc = target: GalNAc(b1-4)GlcNAc
# How it was run: as §1
# [37] = target: GalNAc(b1-4)GlcNAc(b1-2)Man(a1-3)[GalNAc(b1-4)GlcNAc(b1-2)Man(a1-6)]Man(b1-4)GlcNAc(b1-4)GlcNAc
# How it was run: as §1
# GalNAc3S(b1-4)GlcNAc3S = target: GalNAc3S(b1-4)GlcNAc3S
# How it was run: as §1
# Glc(a1-6)Glc(a1-6)Glc = target: Glc(a1-6)Glc(a1-6)Glc
# How it was run: as §1
# [38] = target: GlcNAc(b1-2)Gal(b1-3)GalNAc
# How it was run: as §1
# [39] = target: GlcNAc(b1-2)[GlcNAc(b1-4)]Man(a1-3)[GlcNAc(b1-2)Man(a1-6)]Man(b1-4)GlcNAc(b1-4)GlcNAc
# How it was run: as §1
# [40] = target: GlcNAc(b1-3)Gal(b1-4)GlcNAc(b1-3)Gal(b1-4)GlcNAc(b1-3)Gal(b1-4)GlcNAc(b1-3)Gal(b1-4)GlcNAc(b1-2)Man(a1-3)[GlcNAc(b1-3)Gal(b1-4)GlcNAc(b1-3)Gal(b1-4)GlcNAc(b1-3)Gal(b1-4)GlcNAc(b1-3)Gal(b1-4)GlcNAc(b1-2)Man(a1-6)]Man(b1-4)GlcNAc(b1-4)[Fuc(a1-6)]GlcNAc
# How it was run: as §1
# [41] = target: GlcNAc(b1-3)Gal(b1-4)GlcNAc(b1-3)Gal(b1-4)GlcNAc(b1-3)GalNAc
# How it was run: as §1
binder,measurement,setting,value
Vd7LysM (Verticillium dahliae) (protein) RRGPEPKYPPAAGTSSYCSYWVDYEGDKSCSRVLEDNVVVLKDFARWNPTVGADCSGIKAGNSYCVEAFGEPEPIEVTTTTRAATTTTQPTATTTTFANGIATPQPTQSGMVTNCNKFHWIAEGVSCSQVISFQKITLADFVKWNPSVKSDCSGMWAGVNVCVGVVGSSTDTAKPTTTAPSNGVVTPQPTQPSMVTNCNKFHWIAKGVTCQQVISYQKISLADFVKWNPSVLSDCSGMWAEVQVCVGVIGSTPTTLATTTTTAGNGVSTPLPTQPGMVTNCAKFHWVAKGVTCNQIYSFQKITLEQFVSYNPTVKSDCSGMQAEVQVCVGLIAGTTPTTTRPPTTTAPGNGVSTPQPTQPGMVTNCAKFHWVAKGVTCNQIYSFQKITLEQFVSFNPTVKSDCTGMQAEVNVCVGLIGGNPTPTQTGNGIATPTPIQPGMVSNCKKFHWIAQGVTCQQVISFQKITLADFVKWNTGVGSDCRTMWAETNVCVGV,glycan array binding signal (z-score),GalNAc(b1-6)GalNAc,0.192
same,glycan array binding signal (z-score),GalNAc6S(b1-4)GlcNAc,0.22
same,glycan array binding signal (z-score),[1],0.035
same,glycan array binding signal (z-score),Glc(b1-6)Glc,-1.06
same,glycan array binding signal (z-score),[2],-0.658
same,glycan array binding signal (z-score),[3],1.23
same,glycan array binding signal (z-score),[4],0.117
same,glycan array binding signal (z-score),[5],2.67
same,glycan array binding signal (z-score),[6],2.72
same,glycan array binding signal (z-score),Kdn(a2-3)Gal(b1-3)GalNAc,3.09
same,glycan array binding signal (z-score),[7],1.03
same,glycan array binding signal (z-score),[8],2.5
same,glycan array binding signal (z-score),[9],-0.307
same,glycan array binding signal (z-score),[10],0.427
same,glycan array binding signal (z-score),[11],0.213
same,glycan array binding signal (z-score),[12],0.8
same,glycan array binding signal (z-score),Neu5Ac(a2-8)Neu5Ac,-0.418
same,glycan array binding signal (z-score),[13],-0.119
same,glycan array binding signal (z-score),[14],2.97
same,glycan array binding signal (z-score),[15],0.306
same,glycan array binding signal (z-score),[16],0.377
same,glycan array binding signal (z-score),[17],-0.354
"EfCBM33A (Enterococcus faecalis), Q838S1 (protein) MKKSLLTIVLAFSFVLGGAALAPTVSEAHGYVASPGSRAFFGSSAGGNLNTNVGRAQWEPQSIEAPKNTFITGKLASAGVSGFEPLDEQTATRWHKTNITTGPLDITWNLTAQHRTASWDYYITKNGWNPNQPLDIKNFDKIASIDGKQEVPNKVVKQTINIPTDRKGYHVIYAVWGIGDTVNAFYQAIDVNIQ",glycan array binding signal (z-score),[18],-0.436
same,glycan array binding signal (z-score),[19],-0.026
same,glycan array binding signal (z-score),[20],0.371
same,glycan array binding signal (z-score),Fuc(a1-2)Gal(b1-4)Glc,0.342
same,glycan array binding signal (z-score),[21],1.05
same,glycan array binding signal (z-score),[22],0.633
same,glycan array binding signal (z-score),[23],0.017
same,glycan array binding signal (z-score),[24],-0.321
same,glycan array binding signal (z-score),[25],0.048
same,glycan array binding signal (z-score),[26],-1.09
same,glycan array binding signal (z-score),[27],0.008
same,glycan array binding signal (z-score),[28],0.882
same,glycan array binding signal (z-score),[29],1.41
same,glycan array binding signal (z-score),[30],0.358
same,glycan array binding signal (z-score),[31],2.06
same,glycan array binding signal (z-score),[32],-0.608
same,glycan array binding signal (z-score),[33],8.45
same,glycan array binding signal (z-score),[34],0.067
same,glycan array binding signal (z-score),[35],2.81
same,glycan array binding signal (z-score),Gal4S(b1-4)GlcNAc,-1.18
same,glycan array binding signal (z-score),Gal6S(b1-4)GlcNAc,0.105
same,glycan array binding signal (z-score),[36],-0.606
same,glycan array binding signal (z-score),GalNAc(b1-4)GlcNAc,1.05
same,glycan array binding signal (z-score),[37],3.54
same,glycan array binding signal (z-score),GalNAc3S(b1-4)GlcNAc3S,0.074
same,glycan array binding signal (z-score),Glc(a1-6)Glc(a1-6)Glc,0.821
same,glycan array binding signal (z-score),[38],-0.504
same,glycan array binding signal (z-score),[39],0.123
same,glycan array binding signal (z-score),[40],4.24
same,glycan array binding signal (z-score),[41],0.242
